Assay results published in PubChem BioAssay (NCATS).
Records with an inconclusive call do not appear. Entries that show only a call come without a potency. Activity calls are given as the source filed them. Calls come from the whole dose curve; as a rule, active = well fitted inhibition curve with a large enough effect in the polarisation, with a control signal flat (not every such curve was filed as active); inconclusive = small, poorly fitted or top-dose-only effect, or effect the other way; inactive = flat fitted curve, though single readings scatter; the % refers to the polarisation.
Potency is the fitted concentration of half-maximal effect.

Each compound was assayed against Peptidyl-prolyl cis-trans isomerase NIMA-interacting 1 (Homo sapiens) (UniProt Q13526) (assay: qHTS Validation Assay to Find Inhibitors of Pin1 (AID 504536)). Settings: Pin1 fluorescence polarization peptide binding assay; series mostly up to 57.5 µM.
Peptidyl-prolyl cis-trans isomerase NIMA-interacting 1 (Homo sapiens), sequence (Q13526 whole entry, looked up): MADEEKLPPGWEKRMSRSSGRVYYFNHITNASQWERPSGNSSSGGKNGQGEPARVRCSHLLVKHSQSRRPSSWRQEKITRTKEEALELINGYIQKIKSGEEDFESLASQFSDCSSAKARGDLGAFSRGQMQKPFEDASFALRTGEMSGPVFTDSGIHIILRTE
Excerpt: NIH Molecular Libraries Probe Production Network [MLPCN]
NIH Chemical Genomics Center [NCGC]
The unique chemical properties of Pro allow for the adoption of two completely distinct amide bond conformations (cis and trans). Peptidyl-prolyl cis/trans isomerases (PPIases) are evolutionary conserved enzymes that catalyze cis/trans isomerization of peptidyl-prolyl peptide bonds. Distinct from all other PPIases such as cyclophilins and FK506-binding proteins (FKBPs), Pin1 binds a subset of phos.Ser/Thr-Pro-containing proteins using its protein-targeting WW domain and isomerizes only specific phos.Ser/Thr-Pro bonds, which cannot be effectively catalyzed by other known PPIases.
Pin1-catalyzed conformational regulation can control a spectrum of activities of many key regulators in diverse cellular processes such as cell growth, genotoxic and other stress responses, immune response, germ cell development, neuronal differentiation and survival. Pin1 has emerged as a novel molecular timer that modulates its multiple targets at various steps of a given cellular process to synergistically control the amplitude and duration of a cellular response or process. Importantly, Pin1 is tightly regulated by multiple levels and its deregulation has an important role in a growing number of pathological conditions, including cancer, Alzheimer's disease, aging, asthma and microbial infection, providing a potentially new therapeutic option.
The goal of this screen is to find small-molecule inhibitors of Pin1 using a fluorescence polarization competition assay. A HiFluor-488-labeled peptide binds to the active site of Pin1 and can be displaced by compounds. Compounds were screened as a concentration-titration series that ranged from 57 uM to 0.7 nM.
NCGC Assay Protocol Summary:
Pin1 (0.6 uM) was dispensed into black, solid 1536-well plates at 2 uL/well in 10 mM HEPES (pH 7.5), 10 mM NaCl, 0.01% Tween20, 1 mM DTT, and 1% glycerol. Then, 23 nL of compounds or DMSO were delivered to each well using a pin tool. Two uL of Pin1-1b-HiFluor488 peptide (10 mM HEPES (pH 7.5), 10 mM NaCl, 0.01% Tween20, 1 mM DTT, and 1% glycerol, 0.02 uM Pin1-1b-HiFluor488) was then dispensed, and plates were incubated at room temperature for 10 min. The plates were measured on a ViewLux plate reader for fluorescence polarization signal using a 480/20 nM nm excitation filter and 540/25 nM nm S and P emission filters with a 20 second exposure. The %Activity was determined from the corrected fluorescence polarization values. Unlabeled Pin1-1c peptide was used as a control (3.5 mM two-fold serial; 20 uM final concentration) along with a 1x (0.3 uM) and 0x (no-enzyme) Pin1 enzyme control to normalize %Activity of identified inhibitors; 0x enzyme values corresponded to 100%Activity (full inhibition), while 1x Pin1 enzyme values were used to normalize 0%Activity (no inhibition).
Concentration-response curves were fitted to the signals arising from the resulting fluorescence polarization. The concentration-effect curves were then classified based on curve quality (r2), response magnitude and degree of measured activity, and compounds were subsequently categorized based on their curve class.
Keywords: Peptidyl prolyl isomerase, Pin1, fluorescence polarization, MLSMR, MLPCN, NIH Roadmap, qHTS, NCGC
C[C@H](Cc1ccccc1)Nc1ncnc2c1ncn2[C@@H]1O[C@H](CO)[C@@H](O)[C@H]1O was tested, and the Potency was “inactive”.
In the case of O=C1c2ccccc2C(=O)c2c(NCCc3ccc(O)cc3)ccc(NCCc3ccc(O)cc3)c21, the Potency is reported as “inactive”.
With CCc1ccc(/C=C2/SC(=S)NC2=O)cc1 the Potency was “inactive”.
In the case of S=C(Nc1ccccc1)Nc1nccs1, the Potency is reported as “inactive”.
In the case of Nc1c(S(=O)(=O)O)cc(Nc2ccc(Nc3nc(Cl)nc(Nc4ccc(S(=O)(=O)O)cc4)n3)c(S(=O)(=O)O)c2)c2c1C(=O)c1ccccc1C2=O, the Potency is reported as 2390 nM (active).
For O=Nc1c(-c2c(O)[nH]c3ccccc23)[nH]c2ccccc12, the Potency was “inactive”.
For CN1C2CCCC1CC(NC(=O)c1nn(C)c3ccccc13)C2 (stereo unspecified), the Potency was “inactive”.
For C1CCC(N=C(NC23CC4CC(CC(C4)C2)C3)N2CCOCC2)CC1, the Potency was “inactive”.
In the case of Cc1cccc(/C=C/c2ccccc2)n1, the Potency is reported as “inactive”.
For CC[N+](CC)(CC)CC, the Potency was “inactive”.
In the case of Oc1cc2c(c(Cl)c1O)CCNCC2c1ccccc1 (stereo unspecified), the Potency is reported as “inactive”.
